# Test results taken from paper PMC7862700, “An all-to-all approach to the identification of sequence-specific readers for epigenetic DNA modifications on cytosine”.
# Columns and labels:
# Assay in all cases: DAPPL (digital affinity profiling via proximity ligation, sequencing); 10 mM Tris-HCl pH 7.5, 50 mM NaCl, 1 mM DTT, 4% glycerol, room temperature, 30 min; GST-TFs on glutathione beads, 16-mer random dsDNA library, 0.1% formaldehyde crosslink after washing; high values mean tight binding
# Conditions in all cases: protein: recombinant; tags: N-terminal GST; dsDNA, one strand shown
# FLI1 = molecular target: T1, FLI1 (Homo sapiens, UniProt Q01543 1-452)
# T1 sequence: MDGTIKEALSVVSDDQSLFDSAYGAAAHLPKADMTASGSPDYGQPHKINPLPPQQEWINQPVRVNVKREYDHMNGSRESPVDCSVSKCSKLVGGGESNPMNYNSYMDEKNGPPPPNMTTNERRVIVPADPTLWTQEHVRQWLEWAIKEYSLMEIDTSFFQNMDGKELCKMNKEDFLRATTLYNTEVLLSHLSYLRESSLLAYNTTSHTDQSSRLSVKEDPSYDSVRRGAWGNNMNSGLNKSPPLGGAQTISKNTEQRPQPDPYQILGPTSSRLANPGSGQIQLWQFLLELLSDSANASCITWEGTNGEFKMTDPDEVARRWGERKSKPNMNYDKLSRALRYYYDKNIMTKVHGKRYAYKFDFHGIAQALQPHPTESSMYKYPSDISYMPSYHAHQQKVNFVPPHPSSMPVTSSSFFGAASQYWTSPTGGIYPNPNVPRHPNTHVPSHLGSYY
# Procedure, shortened: (§1)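 Binding signal is defined as a hexamer's read frequency for one factor over its frequency for the tag-only sample. To obtain reads, GST-fused human transcription factors were expressed in yeast, captured on glutathione beads, barcoded with DNA and pooled with that sample. Pools met 200 nmole of a 16-mer random double-stranded DNA library in Tris/NaCl/DTT/glycerol buffer for 30 min at room temperature before washing, 0.1% formaldehyde crosslinking, proximity ligation (BsaI/T4 ligase, 1 h, 37 °C), PCR and Illumina NextSeq500 sequencing.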
# ELK1 = molecular target: T2, ELK1 (Homo sapiens, UniProt P19419 1-428)
# T2 sequence: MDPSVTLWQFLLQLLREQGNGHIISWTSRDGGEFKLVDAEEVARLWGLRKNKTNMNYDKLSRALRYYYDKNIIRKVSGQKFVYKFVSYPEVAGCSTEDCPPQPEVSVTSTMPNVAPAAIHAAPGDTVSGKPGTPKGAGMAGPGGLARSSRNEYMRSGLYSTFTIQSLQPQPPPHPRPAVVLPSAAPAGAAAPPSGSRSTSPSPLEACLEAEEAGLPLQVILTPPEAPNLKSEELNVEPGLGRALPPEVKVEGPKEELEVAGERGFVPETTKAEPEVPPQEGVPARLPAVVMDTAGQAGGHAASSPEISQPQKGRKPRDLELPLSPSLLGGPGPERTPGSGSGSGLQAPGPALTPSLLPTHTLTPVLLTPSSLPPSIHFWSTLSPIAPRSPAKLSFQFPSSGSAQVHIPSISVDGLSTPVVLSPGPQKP
# Procedure, shortened: as §1
# GABPA = molecular target: T3, GABPA (Homo sapiens, UniProt Q06546 1-454)
# T3 sequence: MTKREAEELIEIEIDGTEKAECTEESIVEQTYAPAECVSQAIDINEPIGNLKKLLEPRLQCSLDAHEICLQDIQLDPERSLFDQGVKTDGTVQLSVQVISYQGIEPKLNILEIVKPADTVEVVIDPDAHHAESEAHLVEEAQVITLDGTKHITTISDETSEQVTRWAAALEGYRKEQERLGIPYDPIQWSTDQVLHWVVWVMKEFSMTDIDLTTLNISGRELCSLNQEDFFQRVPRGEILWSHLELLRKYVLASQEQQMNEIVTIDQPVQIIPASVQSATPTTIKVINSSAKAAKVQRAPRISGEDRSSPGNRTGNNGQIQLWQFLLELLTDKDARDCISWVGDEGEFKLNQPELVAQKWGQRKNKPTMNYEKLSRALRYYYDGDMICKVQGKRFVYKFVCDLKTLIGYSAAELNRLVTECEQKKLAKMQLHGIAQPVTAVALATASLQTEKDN
# Procedure, shortened: as §1
# ERG = molecular target: T4, ERG (Homo sapiens, UniProt P11308 1-479)
# T4 sequence: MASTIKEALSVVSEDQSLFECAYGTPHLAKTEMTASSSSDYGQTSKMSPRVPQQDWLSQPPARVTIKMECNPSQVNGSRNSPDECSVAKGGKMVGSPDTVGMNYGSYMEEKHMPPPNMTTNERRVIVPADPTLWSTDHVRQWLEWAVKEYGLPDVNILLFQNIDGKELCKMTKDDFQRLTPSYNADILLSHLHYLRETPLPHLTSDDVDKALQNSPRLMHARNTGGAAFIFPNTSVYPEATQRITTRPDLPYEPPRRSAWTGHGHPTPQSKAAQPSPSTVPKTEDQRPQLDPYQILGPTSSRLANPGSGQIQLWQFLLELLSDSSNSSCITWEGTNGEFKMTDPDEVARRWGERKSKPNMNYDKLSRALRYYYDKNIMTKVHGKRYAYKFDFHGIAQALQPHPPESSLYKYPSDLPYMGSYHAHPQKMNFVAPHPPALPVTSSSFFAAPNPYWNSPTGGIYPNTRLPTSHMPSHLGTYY
# Procedure, shortened: as §1
# ELF1 = ELF1 (Homo sapiens, UniProt P32519 1-619)
# Chain of ELF1 (P32519 whole entry): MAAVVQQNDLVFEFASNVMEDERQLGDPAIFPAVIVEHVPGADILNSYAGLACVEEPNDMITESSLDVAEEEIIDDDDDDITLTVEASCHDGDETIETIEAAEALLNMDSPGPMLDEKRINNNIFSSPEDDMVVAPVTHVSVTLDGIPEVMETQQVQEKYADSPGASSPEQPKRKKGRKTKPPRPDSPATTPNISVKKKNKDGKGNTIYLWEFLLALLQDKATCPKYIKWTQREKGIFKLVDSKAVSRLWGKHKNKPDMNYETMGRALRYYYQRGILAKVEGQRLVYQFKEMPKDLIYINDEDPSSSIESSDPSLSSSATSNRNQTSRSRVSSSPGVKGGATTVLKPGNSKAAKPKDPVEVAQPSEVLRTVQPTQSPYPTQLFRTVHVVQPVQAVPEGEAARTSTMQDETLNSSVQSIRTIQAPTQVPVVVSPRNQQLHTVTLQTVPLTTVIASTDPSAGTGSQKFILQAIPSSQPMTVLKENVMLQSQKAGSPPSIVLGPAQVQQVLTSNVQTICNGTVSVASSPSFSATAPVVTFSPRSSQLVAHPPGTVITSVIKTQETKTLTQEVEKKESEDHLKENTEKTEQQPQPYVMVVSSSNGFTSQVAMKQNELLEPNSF
# Procedure, shortened: as §1
# EHF = molecular target: T5, EHF (Homo sapiens, UniProt Q9NZC4 1-300)
# T5 sequence: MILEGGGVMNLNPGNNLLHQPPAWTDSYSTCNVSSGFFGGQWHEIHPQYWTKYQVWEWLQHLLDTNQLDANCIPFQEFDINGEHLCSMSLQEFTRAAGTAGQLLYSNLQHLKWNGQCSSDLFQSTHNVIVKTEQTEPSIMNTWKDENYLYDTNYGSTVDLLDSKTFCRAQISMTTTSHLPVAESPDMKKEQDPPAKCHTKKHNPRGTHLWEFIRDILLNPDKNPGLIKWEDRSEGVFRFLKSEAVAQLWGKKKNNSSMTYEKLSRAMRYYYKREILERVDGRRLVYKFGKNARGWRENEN
# Procedure, shortened: as §1
# SPI1 = SPI1 (Homo sapiens, UniProt P17947 1-270)
# Procedure, shortened: as §1
# SPIB = SPIB (Homo sapiens, UniProt Q01892 1-262)
# Chain of SPIB (Q01892 whole entry): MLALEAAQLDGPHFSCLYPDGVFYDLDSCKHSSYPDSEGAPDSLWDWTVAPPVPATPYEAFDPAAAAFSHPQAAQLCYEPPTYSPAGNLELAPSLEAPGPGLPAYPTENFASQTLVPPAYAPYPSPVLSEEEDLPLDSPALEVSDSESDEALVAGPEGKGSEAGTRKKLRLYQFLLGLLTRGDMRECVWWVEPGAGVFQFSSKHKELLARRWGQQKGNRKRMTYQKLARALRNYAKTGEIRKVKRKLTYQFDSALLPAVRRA
# Procedure, shortened: as §1
# ELK3 = molecular target: T6, ELK3 (Homo sapiens, UniProt P41970 1-407)
# T6 sequence: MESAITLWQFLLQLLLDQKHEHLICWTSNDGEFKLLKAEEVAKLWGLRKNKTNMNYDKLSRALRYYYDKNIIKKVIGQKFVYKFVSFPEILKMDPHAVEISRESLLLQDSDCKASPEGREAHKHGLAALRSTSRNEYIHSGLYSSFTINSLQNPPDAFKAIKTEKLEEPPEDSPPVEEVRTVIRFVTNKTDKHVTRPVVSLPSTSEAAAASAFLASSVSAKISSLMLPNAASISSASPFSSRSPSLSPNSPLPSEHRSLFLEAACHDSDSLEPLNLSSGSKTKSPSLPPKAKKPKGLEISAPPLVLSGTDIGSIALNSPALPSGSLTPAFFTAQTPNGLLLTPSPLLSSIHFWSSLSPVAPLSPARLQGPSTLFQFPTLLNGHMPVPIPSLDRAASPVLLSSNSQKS
# Procedure, shortened: as §1
# ETV5 = ETV5 (Homo sapiens, UniProt P41161 1-510)
# Chain of ETV5 (P41161 whole entry): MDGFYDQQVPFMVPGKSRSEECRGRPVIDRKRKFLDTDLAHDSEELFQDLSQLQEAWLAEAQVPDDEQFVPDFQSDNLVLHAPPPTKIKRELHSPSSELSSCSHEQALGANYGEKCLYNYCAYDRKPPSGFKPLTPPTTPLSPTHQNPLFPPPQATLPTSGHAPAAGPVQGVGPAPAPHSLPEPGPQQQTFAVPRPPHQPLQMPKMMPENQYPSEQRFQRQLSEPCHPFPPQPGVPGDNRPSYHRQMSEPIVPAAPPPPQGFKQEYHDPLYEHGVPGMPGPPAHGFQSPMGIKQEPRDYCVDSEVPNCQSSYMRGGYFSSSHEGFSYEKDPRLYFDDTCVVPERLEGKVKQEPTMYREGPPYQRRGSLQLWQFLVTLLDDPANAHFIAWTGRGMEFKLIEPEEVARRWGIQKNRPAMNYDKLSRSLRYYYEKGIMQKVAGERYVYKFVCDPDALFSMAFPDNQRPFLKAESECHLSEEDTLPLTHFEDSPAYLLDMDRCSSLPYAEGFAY
# Procedure, shortened: as §1
sequence,measurement,setting,value
GTACCC,binding signal,FLI1,"1.08 fold enrichment (6-mer frequency, TF over GST control)"
same,binding signal,ELK1,"1.05 fold enrichment (6-mer frequency, TF over GST control)"
same,binding signal,GABPA,"1.07 fold enrichment (6-mer frequency, TF over GST control)"
same,binding signal,ERG,"1.05 fold enrichment (6-mer frequency, TF over GST control)"
same,binding signal,ELF1,"1.12 fold enrichment (6-mer frequency, TF over GST control)"
same,binding signal,EHF,"1.16 fold enrichment (6-mer frequency, TF over GST control)"
same,binding signal,SPI1,"1.16 fold enrichment (6-mer frequency, TF over GST control)"
same,binding signal,SPIB,"1.07 fold enrichment (6-mer frequency, TF over GST control)"
same,binding signal,ELK3,"1.12 fold enrichment (6-mer frequency, TF over GST control)"
same,binding signal,ETV5,"1.17 fold enrichment (6-mer frequency, TF over GST control)"
